From ChEMBL document CHEMBL3988442, “University of Dundee, Small-Polar-MMV Screening Library” (2021)
The whole screen tested about 48,000 compounds, of which about 13,000 (27%) showed an effect of 50% or more. Some of the results follow.

system: Wolbachia pipientis; assay: Anti-Wolbachia Cell-Based Screen; format: functional; design: scale not given: in the data most compounds retested in dose-response had high values; details: 5 µM

Compound	Percent Effect [%]
Cc1cc(C(F)F)nn1C(C)C(=O)NCc1nccn1C (stereo not drawn)	129.1
Cn1c(CS(=O)(=O)c2ccc(Cl)cc2)cc(=O)n(C)c1=O	2.461
CCC(O)CN1CCN(C(=O)c2cccn2Cc2ccccc2)CC1 (stereo not drawn)	-11.52
Cc1noc(-c2cccnc2N(C)Cc2cc(C)on2)n1	2.996
CCN(C)S(=O)(=O)N1CCCC(c2nc(-c3ccccc3)c[nH]2)C1 (stereo not drawn)	-1.843
O=C(O)C(F)(F)F.c1ccc(N2CCOC3(CCCN(c4ncccn4)C3)C2)nc1 (stereo not drawn)	84.77
COCCN1CCCc2sc(C(=O)Nc3ccc(C)nc3)nc21.O=C(O)C(F)(F)F	8.218
CCCn1[nH]cc/c1=N\C(=O)CN1CCOC(Cn2cc(C)cn2)C1 (stereo not drawn)	12.63
CNC(=O)CNC1CC2(CCN(c3ncccn3)CC2)c2ccccc21.O=C(O)C(F)(F)F.O=C(O)C(F)(F)F (stereo not drawn)	-16.8
COC1CCN(C(=O)c2nn(-c3ccc(C(C)C)cc3)cc2O)CC1	2.392
O=C(C1CCCCC1)N1CCCC([C@@H]2C[C@H](C(F)F)n3ncnc3N2)C1 (stereo partly drawn)	100.7
O=C(NCc1cnc2n1CCN(CC1CCOCC1)C2)c1ccno1.O=C(O)C(F)(F)F	-43.24
COc1ccccc1C(C)CNC(=O)c1[nH]ncc1Br (stereo not drawn)	42.12
COc1cc(C)ccc1C(=O)N1CCC2(CCC(=O)N(C(C)C)C2)CC1	-6.21
CC(C)c1ccnc(N[C@H]2COC[C@@H]2N2CCCC2)n1	5.714
Cc1ccc(C(=O)N2CCC(c3nccn3C(C)C)CC2)c(=O)[nH]1	4.246
Cc1cccc(N(CCC(N)=O)C(=O)c2cc(-n3cccn3)ccn2)c1	-21.32
c1ccc(-c2nc(CN3CCOC(Cn4cncn4)C3)cs2)cc1 (stereo not drawn)	125.5
Cc1ccc(N2CCO[C@H]3CN(Cc4cc(C)on4)CC[C@H]3C2=O)cn1.O=C(O)C(F)(F)F.O=C(O)C(F)(F)F	-4.354
Cc1cc(N2CCN(C(=O)Cc3ccc4c(c3)OCO4)CC2)cc(C)n1	-8.837
Fc1cnc(N2CC[C@@H]3CN(Cc4ccncc4)CCO[C@@H]3C2)nc1.O=C(O)C(F)(F)F.O=C(O)C(F)(F)F.O=C(O)C(F)(F)F	-11.92
CC1(C(=O)N2CCN(c3ncccn3)CC2)CNCCO1 (stereo not drawn)	48.6
CC(O)C(=O)N1CCC(c2[nH]ncc2-c2ccccc2)CC1 (stereo not drawn)	105.3
COC(=O)N1CCCN(C(=O)NCc2ccc(Cl)s2)CC1	11.92
COc1ccc(-c2noc([C@@H]3C[C@H](NC(=O)NC(C)C)CN3C)n2)cc1	2.003
CC(C)(C)n1cc(CNC2CCN(C(=O)c3ccoc3)CC2)cn1.Cl	4.064
O=C1NCC(C(=O)N(Cc2cccc(Br)c2)C2CC2)N1 (stereo not drawn)	3.322

Compound	Percent Effect [%]
CCOC(=O)N1CCC2(CC1)N=C(CCC(C)C)NC2=O	0.1534
Cc1nc(C)n(CC2CCCCN2Cc2cscn2)n1 (stereo not drawn)	10.69
Cc1ncc(CN2CCOC(CN(C)c3cccnn3)C2)s1 (stereo not drawn)	-7.672
CC(C)n1cnnc1CN1CCC2(CCCN(C3CCCCC3)C2=O)C1 (stereo not drawn)	113.2
O=C(CCS(=O)(=O)c1ccccc1)NC1CCOC2(CCOCC2)C1 (stereo not drawn)	92.28
CC(c1nc(C2CC2)no1)N1CCN(CCS(C)(=O)=O)CC1 (stereo not drawn)	9.574
COC(=O)[C@@H](NC(=O)c1coc(COc2cccc(F)c2F)n1)C(C)C	-36.4
O=C(O)C(F)(F)F.O=C(O)C(F)(F)F.c1cn2c(n1)CN(C1CCOCC1)CC(CN1CCCC1)C2 (stereo not drawn)	-10.3
Cc1nc(NC(=O)c2c(-n3cnnn3)sc(C)c2C)sc1C	111.3
C[C@H](C(=O)N1Cc2ccccc2CC2(CCCN2C)C1)c1ccccc1 (stereo partly drawn)	111.3
CCc1nnc(C(C)N(C)Cc2c(C)nn(-c3ccccc3)c2C)o1 (stereo not drawn)	1.844
Cc1ncc(-c2ccnc(SCCN)n2)c(-c2ccco2)n1	79.73
Cc1nn(C)c2c(=O)n(CC(=O)Nc3cc(Cl)cc(Cl)c3)nnc12	4.089
Cc1cccc(NC2CCN(C(=O)Nc3ccc(F)c(F)c3)CC2)n1	86.81
Cc1cc(C)n(C2CCN(C(=O)c3cn4ccsc4n3)C2)n1 (stereo not drawn)	-17.41
O=C(c1cscn1)N1CC[C@@H]2[C@@H]1CCN2c1ccccn1	-2.894
O=C(c1cnc(Cc2c(Cl)cccc2Cl)nc1O)N1CCNCC1	20.47
CCCN(C(=O)c1ccc(-n2ccnn2)cc1)c1cccnc1	-3.595
CN(C(=O)CN1CCCC1c1cnn(C)c1)C1(C#N)CCCCC1 (stereo not drawn)	17.82
CCc1nc(C)cn1C(=O)Nc1ccc(F)cc1	113
CCOCCCn1c(NC(=O)c2cnc(C)s2)nc2ccccc21	27.94
Cc1cc(C)c2c(N(C)CC3COCCO3)ncnc2n1 (stereo not drawn)	-3.038
CCC(Nc1nc(C(C)C)nc2c1cnn2C)c1ccc(O)cc1 (stereo not drawn)	-13.26
Cc1ccc(C(=O)N2CCCC(Cn3cc(C(C)(C)N)nn3)C2)s1 (stereo not drawn)	-58.84
CN(C)C(=O)CNC(=O)CCn1ncc2c(Cl)cccc21	7.628
CC(C)c1nc(N2CCC(N3CCSCC3)CC2)c2cnn(C)c2n1	102.9
